In PubChem BioAssay:
Records with an inconclusive call do not appear. For part of these data: Results with a measured potency or affinity are listed apart. Calls of active or inactive are those of the source.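 How the source made its calls, unless noted: active means normalized viability below 100% at a tested concentration; inactive means the rest.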

Key:
[1] = antimalarial activity against Dd2 strain (AID 2302;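 active means growth inhibition above 50% at the single 2 µM test dose, taken to imply half-maximal potency below 2 µM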;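 further: 0% = DMSO untreated growth and 100% = chloroquine plus artemisinin killed control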); details: P. falciparum Dd2 in RBCs, LDH growth readout, 72 h; at 2 µM; stronger effect = higher value
[2] = human hepatoma cell viability loss – ATP luminescence, cytotoxicity control for P. falciparum antimalarial project, primary screen (AID 2303;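 active means inhibition above 50%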;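 further: 0% = DMSO wells and 100% = digitonin-killed cells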); details: HepG2 viability, 24-48 h, at 10 µM, stronger effect = higher value
[3] = biological target: L-lactate dehydrogenase (Plasmodium falciparum (isolate CDC / Honduras)) (UniProt Q27743); experiment: PfLDH activity inhibition – cell lysate, 3D7 strain, counter-screen for P. falciparum growth inhibition project (AID 2304; call rule not given here;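 further: 0% = vehicle and 100% = reference inhibitor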); details: P. falciparum 3D7 crude extract, LDH APAD/NBT absorbance; at 2 µM; stronger effect = higher value
[4] = inhibition of 3D7 malaria parasite growth – strain 3D7 (AID 2306; call rule not given here;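 further: 0% = DMSO wells and 100% = chloroquine plus artemisinin control wells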); details: P. falciparum 3D7 erythrocytic growth, LDH absorbance, 72 h; at 2 µM; stronger effect = higher value
[5] = biological target: Calcium-dependent protein kinase 1 (Plasmodium falciparum (isolate 3D7)) (UniProt P62344); experiment: PfCDPK1 kinase inhibitors, biochemical, TCAMS library (AID 1159585; cut-off not given, nearly all actives have IC50 up to about 0.98 µM;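 further: inhibitors leave more ATP so luminescence rises with inhibition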); details: recombinant PfCDPK1, Kinase-Glo ATP depletion luminescence
[6] = biological target: Plasmodium falciparum protein kinase 6 (PK6, PF3D7_1337100) (UniProt Q8IDW1); experiment: PfPK6 kinase inhibitors, biochemical, TCAMS library (AID 1159586; call rule not given here); details: recombinant PfPK6, Kinase-Glo ATP depletion luminescence
[7] = biological target: Protein kinase 7 (PK7), Plasmodium falciparum 3D7 (PF3D7_0213400) (UniProt Q7YTF7); experiment: inhibition of Plasmodium PK7 catalytic activity – biochemical, TCAMS antimalarial set, Kinase-Glo luminescence (AID 1159587; call rule not given here); details: recombinant PfPK7, Kinase-Glo ATP depletion luminescence
[8] = biological target: Calcium-dependent protein kinase 4 (Plasmodium falciparum (isolate 3D7)) (UniProt Q8IBS5); experiment: PfCDPK4 kinase inhibitors, biochemical, TCAMS library (AID 1159588; cut-off not given, nearly all actives have IC50 up to about 0.91 µM); details: recombinant PfCDPK4, Kinase-Glo ATP depletion luminescence
[9] = viability loss in pontine glioma line – cell-based, SU-DIPG-XVII, MIPE5.0, CellTiter-Glo, qHTS, dose response (AID 1347060; cut-off not given, nearly all actives have AC50 up to about 26 µM;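 further: cells exposed to compound for 48 hours before viability readout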); details: CellTiter-Glo ATP luminescence
[10] = viability loss in pontine glioma line – cell-based, SU-DIPG-IV, MIPE4.0, CellTiter-Glo, qHTS, dose response (AID 1347063; cut-off not given, nearly all actives have AC50 up to about 30 µM;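 further: compound exposure lasted 48 hours before the viability readout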); details: CellTiter-Glo ATP luminescence
[11] = viability loss in pontine glioma line – cell-based, SU-DIPG-XIII, MIPE5.0, CellTiter-Glo, qHTS, dose response (AID 1347064; cut-off not given, nearly all actives have AC50 up to about 23 µM;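 further: cells exposed to compound for 48 hours before the viability read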); details: CellTiter-Glo ATP luminescence
[12] = viability loss in pontine glioma line – cell-based, SU-DIPG-XXV, MIPE5.0, CellTiter-Glo, qHTS, dose response (AID 1347065; cut-off not given, nearly all actives have AC50 up to about 26 µM;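 further: cells exposed to compound for 48 hours before ATP readout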); details: CellTiter-Glo ATP luminescence
[13] = growth inhibition of DIPG cells – cell-based, MIPE4.0 library, CellTiter-Glo luminescence, qHTS (AID 1347066; cut-off not given, nearly all actives have AC50 up to about 30 µM;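 further: cells exposed to compound for 48 hours before readout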); details: SU-DIPG-VI viability, CellTiter-Glo ATP luminescence
[14] = JHH-DIPG-1 glioma cell viability, MIPE5.0 library, CellTiter-Glo luminescence, qHTS (AID 1347067; cut-off not given, nearly all actives have AC50 up to about 26 µM;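 further: cells exposed to compound for 48 hours before readout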); details: JHH-DIPG-1 glioma viability, CellTiter-Glo ATP luminescence
[15] = viability loss with induced miR-34 in A549 – imaging, A549 dox-inducible miR-34, nuclei and caspase counts, primary screen (AID 1347080;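 active means compounds whose cell count with miR-34 switched on is under 0.7 times the count with it off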); details: A549 miR-34 inducible, Hoechst nuclei count, 48 h
[16] = compounds altering HSF1 focus formation in cells – imaging, Selleck Cancer Library (AID 1347162; in the data active means plate-normalised HSF1 focus index below about 0.46); details: human cells, HSF1 nuclear foci imaging, at 10 µM; SSMD: measured here: HSF1 foci SSMD mean; cell count: measured here: cell number; plate-normalised HSF1 focus index: stronger effect = lower value
[17] = MELAS cybrid and Rieske KO viability enhancers – cell-based, MELAS cybrids, Rieske KO mouse fibroblasts, CellTiter-Glo, primary screen (AID 1508586;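 active means mean z-score across replicates of 1.96 or higher in either the MELAS or the Rieske mutant cell line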;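 further: z relative to plate mean and SD of compound and empty wells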); details: low glucose
[18] = drug combination growth inhibition, ovarian cancer – cell-based, oncology-focused library, rucaparib conditional, profiling panel (AID 1508598); details: patient-derived ovarian cancer cells, CellTiter-Glo viability, 144 h, stronger effect = lower value
[19] = tested on: Aerobactin synthetase IucA (Klebsiella pneumoniae); experiment: inhibition of K. pneumoniae IucA enzyme – biochemical, Tocris library, absorbance (AID 1345561; call rule not given here;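 further: 100% = enzyme without compound and 0% = no enzyme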); details: purified IucA enzyme assay, absorbance (OD) read-out; stronger effect = lower value;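 tested at 8 µM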
[20] = galactose survival enhancers in mitochondrial complex I cybrids – cell-based, galactose medium, ATP luminescence, primary screen (AID 1645843;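 active means z-score of at least 1.8 in each of two replicates, scored against plate mean and spread of sample wells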;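 further: positive z means more ATP and so rescue of galactose-driven cybrid death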); details: complex I mutant cybrid cells, 72 h, stronger effect = higher value
[21] = stronger effect = lower value, cell number ratio, induced over uninduced
[22] = measured here: relative caspase fold change +Dox/-Dox
[23] = measured here: total cells with miR-34 induction, stronger effect = lower value
[24] = measured here: total cells without miR-34 induction

Calcium-dependent protein kinase 4 (Plasmodium falciparum (isolate 3D7)), sequence (Q8IBS5 whole entry, looked up): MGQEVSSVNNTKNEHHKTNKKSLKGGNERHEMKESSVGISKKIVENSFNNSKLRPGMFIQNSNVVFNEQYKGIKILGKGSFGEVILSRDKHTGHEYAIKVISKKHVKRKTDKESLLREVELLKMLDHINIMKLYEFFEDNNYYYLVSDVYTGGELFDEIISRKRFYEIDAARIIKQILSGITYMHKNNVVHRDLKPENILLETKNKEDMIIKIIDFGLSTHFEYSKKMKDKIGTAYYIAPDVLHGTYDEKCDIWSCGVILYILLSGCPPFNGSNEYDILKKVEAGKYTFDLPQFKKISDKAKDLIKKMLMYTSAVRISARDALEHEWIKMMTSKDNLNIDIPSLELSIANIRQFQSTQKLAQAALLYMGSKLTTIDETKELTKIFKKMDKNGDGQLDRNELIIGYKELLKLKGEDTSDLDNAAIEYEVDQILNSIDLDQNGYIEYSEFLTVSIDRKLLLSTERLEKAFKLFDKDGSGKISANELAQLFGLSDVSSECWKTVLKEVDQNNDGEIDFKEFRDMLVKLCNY
L-lactate dehydrogenase (Plasmodium falciparum (isolate CDC / Honduras)), sequence (Q27743 whole entry, looked up): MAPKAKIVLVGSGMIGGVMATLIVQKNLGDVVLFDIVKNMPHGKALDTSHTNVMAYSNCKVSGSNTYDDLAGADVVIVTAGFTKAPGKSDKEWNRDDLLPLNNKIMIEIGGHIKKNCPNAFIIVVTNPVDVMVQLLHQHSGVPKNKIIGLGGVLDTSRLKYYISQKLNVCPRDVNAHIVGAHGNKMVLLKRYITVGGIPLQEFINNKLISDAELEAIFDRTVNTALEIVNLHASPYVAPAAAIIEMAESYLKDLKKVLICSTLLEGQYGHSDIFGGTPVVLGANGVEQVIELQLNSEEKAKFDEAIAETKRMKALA
Protein kinase 7 (PK7), Plasmodium falciparum 3D7 (PF3D7_0213400), sequence (Q7YTF7 1-343): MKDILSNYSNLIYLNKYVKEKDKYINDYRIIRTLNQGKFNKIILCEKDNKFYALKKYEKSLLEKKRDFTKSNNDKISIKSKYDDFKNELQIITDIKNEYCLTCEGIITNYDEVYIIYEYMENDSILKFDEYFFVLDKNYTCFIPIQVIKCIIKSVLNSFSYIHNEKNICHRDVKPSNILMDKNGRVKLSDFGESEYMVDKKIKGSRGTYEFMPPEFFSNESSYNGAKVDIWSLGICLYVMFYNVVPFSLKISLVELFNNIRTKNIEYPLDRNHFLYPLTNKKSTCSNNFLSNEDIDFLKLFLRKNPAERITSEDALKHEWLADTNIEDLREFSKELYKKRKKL
Calcium-dependent protein kinase 1 (Plasmodium falciparum (isolate 3D7)), sequence (P62344 whole entry, looked up): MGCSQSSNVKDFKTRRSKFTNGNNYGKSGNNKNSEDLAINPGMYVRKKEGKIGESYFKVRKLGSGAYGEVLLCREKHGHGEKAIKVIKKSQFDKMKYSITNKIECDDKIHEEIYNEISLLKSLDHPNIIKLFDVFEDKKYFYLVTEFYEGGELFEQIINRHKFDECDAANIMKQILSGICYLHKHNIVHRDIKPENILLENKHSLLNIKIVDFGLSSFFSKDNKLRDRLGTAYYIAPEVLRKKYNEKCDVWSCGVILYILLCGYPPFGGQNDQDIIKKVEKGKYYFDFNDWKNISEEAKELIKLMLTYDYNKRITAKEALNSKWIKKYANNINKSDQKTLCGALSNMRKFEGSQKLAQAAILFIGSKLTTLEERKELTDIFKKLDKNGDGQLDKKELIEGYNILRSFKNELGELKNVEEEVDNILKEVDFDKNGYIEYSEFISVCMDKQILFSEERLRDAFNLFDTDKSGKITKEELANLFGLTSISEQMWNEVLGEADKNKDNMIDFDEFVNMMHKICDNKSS
Plasmodium falciparum protein kinase 6 (PK6, PF3D7_1337100), sequence (Q8IDW1 1-305): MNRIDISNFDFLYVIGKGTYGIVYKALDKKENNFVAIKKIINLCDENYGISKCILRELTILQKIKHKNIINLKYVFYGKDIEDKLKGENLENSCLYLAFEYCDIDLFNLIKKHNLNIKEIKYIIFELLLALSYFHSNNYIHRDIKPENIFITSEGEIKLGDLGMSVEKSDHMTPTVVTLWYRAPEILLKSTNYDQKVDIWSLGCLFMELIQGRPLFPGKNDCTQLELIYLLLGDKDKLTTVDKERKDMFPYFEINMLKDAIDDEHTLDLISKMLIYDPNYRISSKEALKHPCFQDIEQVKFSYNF

FC(F)c1nc2ccccc2n1-c1nc(N2CCOCC2)nc(N2CCOCC2)n1
inactive: inhibition [2] 47% | inhibition [3] -2% | outcome [5] | outcome [6] | outcome [7] | outcome [8] | fold change [15, 21] 0.814 | plate-normalised HSF1 focus index [16] 0.994 | viability ([18]; at 0.000305 µM, OCI-C5x cells, with rucaparib 10 µM, 100% = cells with rucaparib alone) 125% | viability ([18]; at 0.000305 µM, OCI-C5x cells, without rucaparib) 124% | viability ([18]; at 0.00122 µM, OCI-C5x cells, without rucaparib) 119% | viability ([18]; at 0.00488 µM, OCI-C5x cells, with rucaparib 10 µM, 100% = cells with rucaparib alone) 115% | viability ([18]; at 0.00488 µM, OCI-C5x cells, without rucaparib) 120% | viability ([18]; at 0.0195 µM, OCI-C5x cells, with rucaparib 10 µM, 100% = cells with rucaparib alone) 122% | viability ([18]; at 0.0195 µM, OCI-C5x cells, without rucaparib) 116% | viability ([18]; at 0.0781 µM, OCI-C5x cells, with rucaparib 10 µM, 100% = cells with rucaparib alone) 126% | viability ([18]; at 0.0781 µM, OCI-C5x cells, without rucaparib) 117% | viability ([18]; at 0.313 µM, OCI-C5x cells, with rucaparib 10 µM, 100% = cells with rucaparib alone) 128% | viability ([18]; at 0.313 µM, OCI-C5x cells, without rucaparib) 111% | viability ([18]; at 1.25 µM, OCI-C5x cells, with rucaparib 10 µM, 100% = cells with rucaparib alone) 107% | viability ([18]; at 1.25 µM, OCI-C5x cells, without rucaparib) 126%
1920: cell count [15, 23]
0.918: fold change [15, 22]
2350: cell count [15, 24]
active: growth inhibition [1] 99% | growth inhibition [4] 99% | AC50 [9] 742 nM | AC50 [10] 235 nM | AC50 [11] 833 nM | AC50 [12] 417 nM | AC50 [13] 3320 nM | AC50 [14] 2950 nM | z-score ([17]; MELAS cybrid survival, CellTiter-Glo 48 h, stronger effect = higher value) 2.99 | viability ([18]; at 0.000305 µM, OCI-P5x cells, with rucaparib 20 µM, 100% = cells with rucaparib alone) 88.5% | viability ([18]; at 0.000305 µM, OCI-P5x cells, without rucaparib) 82.7% | viability ([18]; at 0.00122 µM, OCI-P5x cells, with rucaparib 20 µM, 100% = cells with rucaparib alone) 75.5% | viability ([18]; at 0.00122 µM, OCI-P5x cells, without rucaparib) 34.1% | viability ([18]; at 0.00488 µM, OCI-P5x cells, with rucaparib 20 µM, 100% = cells with rucaparib alone) 93.4% | viability ([18]; at 0.00488 µM, OCI-P5x cells, without rucaparib) 97.4% | viability ([18]; at 0.0195 µM, OCI-P5x cells, with rucaparib 20 µM, 100% = cells with rucaparib alone) 94.1% | viability ([18]; at 0.0195 µM, OCI-P5x cells, without rucaparib) 90.9% | viability ([18]; at 0.0781 µM, OCI-P5x cells, with rucaparib 20 µM, 100% = cells with rucaparib alone) 89.9% | viability ([18]; at 0.0781 µM, OCI-P5x cells, without rucaparib) 93% | viability ([18]; at 0.313 µM, OCI-P5x cells, with rucaparib 20 µM, 100% = cells with rucaparib alone) 88.2% | viability ([18]; at 0.313 µM, OCI-P5x cells, without rucaparib) 84.5% | viability ([18]; at 1.25 µM, OCI-P5x cells, with rucaparib 20 µM, 100% = cells with rucaparib alone) 42% | viability ([18]; at 1.25 µM, OCI-P5x cells, without rucaparib) 62.9% | viability ([18]; at 5 µM, OCI-C5x cells, with rucaparib 10 µM, 100% = cells with rucaparib alone) 25.2% | viability ([18]; at 5 µM, OCI-C5x cells, without rucaparib) 45.8% | viability ([18]; at 5 µM, OCI-P5x cells, with rucaparib 20 µM, 100% = cells with rucaparib alone) 8.53% | viability ([18]; at 5 µM, OCI-P5x cells, without rucaparib) 15.4%
-0.193: z-score ([17]; Rieske KO mouse fibroblast survival, CellTiter-Glo 72 h)
-0.274: SSMD [16]
6850: cell count [16]

CCc1c(C)nc2nc(Cc3cccc(F)c3)nn2c1N1CCN(c2ccccn2)CC1
inactive: inhibition [2] -4% | inhibition [3] -1% | outcome [5] | outcome [6] | outcome [7] | outcome [8]
active: growth inhibition [1] 98% | growth inhibition [4] 100%

Oc1ccc(CCNc2nc(NCCCOc3ccccc3-c3ccc(F)cc3)nc(N3CCNCC3)n2)cc1
inactive: growth inhibition [1] 8% | inhibition [2] 30% | inhibition [3] -1% | outcome [5] | outcome [6] | outcome [7] | outcome [8]
active: growth inhibition [4] 85%

CS(=O)(=O)CCNCc1nc(-c2ccc3ncnc(Nc4ccc(OCc5cccc(F)c5)c(Cl)c4)c3c2)cs1
7720: cell count [15, 23]
active: growth inhibition [4] 98%
0.867: fold change [15, 22]
7820: cell count [15, 24]
inactive: growth inhibition [1] 34% | inhibition [2] 8% | inhibition [3] -3% | outcome [5] | outcome [6] | outcome [7] | outcome [8] | remaining activity [19] 122% | fold change [15, 21] 0.987 | z-score [20] -0.46
